Measured values as given in PubChem BioAssay (EPA / NIEHS).
Where “and” joins values, the source holds several entries; their conditions need not be identical. Equal values may be shown once. Inconclusive results are not listed. Calls of active or inactive are those of the source. The calls were made as follows: active = hit-call score of the fitted dose curve at least 0.9, where 1 is the maximum; inconclusive = response in the unintended direction; inactive = score below 0.9.

biological target: mouse Cholecystokinin, CCK1 Receptor (CCKA), Cckar (gene 12425) (UniProt O08786); assay: NVS_GPCR_mCCKAPeripheral: NovaScreen (NVS) G Protein-Coupled Receptor Assay for mouse Cholecystokinin, CCK1 Receptor (CCKA) (AID 2283285)
Outline: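 Radioligand competitive displacement on mouse pancreatic membranes, 2 h incubation; filter-based scintillation counting, loss of signal versus DMSO. Single-concentration screen at 25 uM in duplicate, actives retested in concentration-response up to 50 uM.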

Sequence of mouse Cholecystokinin, CCK1 Receptor (CCKA), Cckar (gene 12425) (O08786 whole entry, looked up): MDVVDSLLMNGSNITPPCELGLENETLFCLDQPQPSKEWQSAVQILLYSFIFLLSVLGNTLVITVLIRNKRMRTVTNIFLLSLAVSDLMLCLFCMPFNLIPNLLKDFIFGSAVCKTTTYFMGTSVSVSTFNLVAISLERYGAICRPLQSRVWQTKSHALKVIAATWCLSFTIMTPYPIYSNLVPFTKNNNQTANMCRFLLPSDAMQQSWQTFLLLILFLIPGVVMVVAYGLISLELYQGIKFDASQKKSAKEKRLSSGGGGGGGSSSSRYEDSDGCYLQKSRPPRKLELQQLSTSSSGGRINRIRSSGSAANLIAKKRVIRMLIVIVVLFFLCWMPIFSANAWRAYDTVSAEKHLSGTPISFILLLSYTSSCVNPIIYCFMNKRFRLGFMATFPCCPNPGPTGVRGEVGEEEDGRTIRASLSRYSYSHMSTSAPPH

SMILES	AC50	outcome
CN(C)C(=O)NC1(c2ccccc2)CCN(CC[C@@]2(c3ccc(F)c(F)c3)CN(C(=O)c3ccccc3)CCO2)CC1	12.8 µM (active)	
CN(C)CCCN1c2ccccc2Sc2ccc(Cl)cc21	21.8 µM (active)	
CCC(C)N(C)C(=O)c1cc2ccccc2c(-c2ccccc2Cl)n1 (stereo not given)	10.8 µM (active)	
CCc1cc(C2=C(C(=O)O)N(c3ccccc3C(F)(F)F)S(=O)(=O)c3ccccc32)cc2c1OCO2	16.6 µM (active)	
Cc1cc(SC2=C(O)C[C@@](CCc3ccc(N)cc3)(C(C)C)OC2=O)c(C(C)(C)C)cc1CO		inactive
O=C(NS(=O)(=O)/C=C/c1cccs1)c1ccc(F)cc1Br	22.6 µM (active)	
CCN(CC)CCOc1ccc(C(=C(Cl)c2ccccc2)c2ccccc2)cc1	21.4 µM (active)	

biological target: rat Serotonin, 5-Hydroxytryptamine Receptor 1 (5HT1), Non-Selective Binding, Htr1a (gene 24473) (UniProt P19327); assay: NVS_GPCR_r5HT1_NonSelective: NovaScreen (NVS) G Protein-Coupled Receptor Assay for rat Serotonin, 5-Hydroxytryptamine Receptor 1 (5HT1), Non-Selective Binding (AID 2283286)
Outline: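 Rat cortical membranes, radioligand displacement, 1 h incubation, read by filter scintillation. Primary screen in duplicate at 25 uM. Hits (e.g. ≥30% inhibition) went to concentration-response up to 50 uM, fitted as loss of binding versus DMSO.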

Sequence of rat Serotonin, 5-Hydroxytryptamine Receptor 1 (5HT1), Non-Selective Binding, Htr1a (gene 24473) (P19327 whole entry, looked up): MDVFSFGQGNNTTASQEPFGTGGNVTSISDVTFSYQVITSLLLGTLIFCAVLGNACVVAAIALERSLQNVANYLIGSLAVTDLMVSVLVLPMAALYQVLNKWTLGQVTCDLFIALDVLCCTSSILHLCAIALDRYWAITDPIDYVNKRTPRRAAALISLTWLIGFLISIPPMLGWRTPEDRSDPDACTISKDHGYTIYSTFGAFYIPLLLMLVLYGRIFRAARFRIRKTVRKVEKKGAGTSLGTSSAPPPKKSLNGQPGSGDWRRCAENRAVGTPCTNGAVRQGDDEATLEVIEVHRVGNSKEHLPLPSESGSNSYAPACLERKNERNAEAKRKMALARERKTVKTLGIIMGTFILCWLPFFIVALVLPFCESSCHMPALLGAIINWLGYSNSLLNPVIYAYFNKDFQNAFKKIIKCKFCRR

SMILES	AC50	outcome
CN(C)CCCN1c2ccccc2Sc2ccc(Cl)cc21	8.89 µM (active)	
CC(C)(C)c1ccccc1		inactive
Nc1nc(=S)c2[nH]cnc2[nH]1		inactive
O=C(O)c1[nH]n(-c2ccc(S(=O)(=O)O)cc2)c(=O)c1N=Nc1ccc(S(=O)(=O)O)cc1	5.69 µM (active)	
Cn1cnc2c1c(=O)[nH]c(=O)n2C		inactive

system: rabbit Platelet Activating Factor Receptor (PAF), gene 100354046; assay: NVS_GPCR_rabPAF: NovaScreen (NVS) G Protein-Coupled Receptor Assay for rabbit Platelet Activating Factor Receptor (PAF) (AID 2283287)
Outline: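 Rabbit platelet membrane preparation; radioligand displacement read by filter-based scintillation counting 1 h after dosing, loss of signal versus DMSO. Primary screen in duplicate at 25 uM, actives followed up in concentration series.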

SMILES	AC50
CCC(C)N(C)C(=O)c1cc2ccccc2c(-c2ccccc2Cl)n1 (stereo not given)	7.29 µM (active)
CCc1cc(C2=C(C(=O)O)N(c3ccccc3C(F)(F)F)S(=O)(=O)c3ccccc32)cc2c1OCO2	4.11 µM (active)
COC(=O)[C@H]1[C@H]2C[C@@H]3c4[nH]c5cc(OC)ccc5c4CCN3C[C@H]2C[C@@H](OC(=O)c2cc(OC)c(OC)c(OC)c2)[C@@H]1OC	5.47 µM (active)
CCN(CC)CCOc1ccc(C(=C(Cl)c2ccccc2)c2ccccc2)cc1	4.76 µM (active)

system: 5-hydroxytryptamine receptor 2C (pig); assay: NVS_GPCR_p5HT2C: NovaScreen (NVS) G Protein-Coupled Receptor Assay for pig Serotonin, 5-Hydroxytryptamine Receptor 2C (5HT2C) (AID 2283288)
Outline: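 Pig choroid plexus membranes; radioligand competitive binding, filter-based scintillation counting, read 1 h after dosing. Primary screen in duplicate at 25 uM; actives then run as concentration series; loss of signal versus DMSO baseline.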

SMILES	AC50	outcome
CN(C)C(=O)NC1(c2ccccc2)CCN(CCC[C@]2(c3ccc(Cl)c(Cl)c3)CCCN(C(=O)c3ccccc3)C2)CC1	2.57 µM (active)	
S=c1[nH]c2ccccc2s1		inactive
CN(C)C(=O)NC1(c2ccccc2)CCN(CC[C@@]2(c3ccc(F)c(F)c3)CN(C(=O)c3ccccc3)CCO2)CC1	16.7 µM (active)	
C=CCc1ccc(OC)c(OC)c1		inactive
CSc1ccc(Oc2ccc(S(N)(=O)=O)cc2CN(C)C)cc1C	19.2 µM (active)	
CC(COCC(C)OC(=O)c1ccccc1)OC(=O)c1ccccc1 (stereo not given)		inactive
CCc1nc(N)nc(N)c1-c1ccc(Cl)cc1	7.09 µM (active)	
COC(=O)[C@H]1[C@H]2C[C@@H]3c4[nH]c5cc(OC)ccc5c4CCN3C[C@H]2C[C@@H](OC(=O)c2cc(OC)c(OC)c(OC)c2)[C@@H]1OC		inactive
CCN(CC)CCOc1ccc(C(=C(Cl)c2ccccc2)c2ccccc2)cc1	21 µM (active) and 5.8 µM (active) and 15.9 µM (active)	
